Cardio protect: myocardial damage modulation in H9c2 cells | H9c2 cardiomyocytes, H2O2 injury protection, ATPLite, 2 h | protection from H2O2 cell death, % at 20 µM | actives 0.63% (n = 360,000);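 active = compounds giving at least 50% protection of heart cells from peroxide-induced death in the single-dose screen, raw or plate-pattern-corrected value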;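 also: 0% = DMSO wells with peroxide and 100% = DMSO wells without peroxide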
N-glyco inh: blocks N-linked glycosylation in D54 reporter cells. actives 0.23% (n = 360,000). AID 588692. D54 ERlucT glycosylation luciferase reporter, 24 h; percent of 100 nM tunicamycin response. reporter increase, % at 12.5 µM;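 active = mean luciferase reporter signal, scaled so untreated is 0 and the glycosylation-blocking control 100, at or above a set limit in every replicate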;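 also: luciferase carries N-glycosylation sites so blocking glycosylation raises the light; 0% = median of neutral control wells and 100% = median of 100 nM tunicamycin wells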
aDG glyco up: alpha-DG glycosylation activation | activation, % at 10 µM | Pro5-aDG cells, alpha-DG glycosylation AlphaScreen (IIH6); 0% Pro5, 100% B10-LARGE cell signal | actives 0.22% (n = 360,000);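 active = activation of at least 8% versus controls, or a plate z-score of at least 8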;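 also: Pro5 are CHO cells carrying HIG-tagged alpha-DG that lacks glycosylation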
Vif imaging: HIV Vif inhibition | actives 0.35% (n = 340,000) | AID 602346 | HEK293T cells, Vif self-association by quenched fluorescence, imaging, 24 h | inhibition, % at 7.49 µM; in the data active = inhibition above about 50%, passing the limit was not always enough
ARNT TACC3 PPI: disruptors of human ARNT/TACC3 interaction. AlphaScreen His-ARNT PAS-B/GST-TACC3 binding, luminescence; TACC3 fragment carries E629A point mutation. inhibition, % at 9.99 µM. actives 0.66% (n = 390,000). AID 623870;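 active = mean inhibition of replicates at least 50% and at least half of replicates each reaching 50%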;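 also: 0% = complete ARNT plus TACC3 wells and 100% = ARNT alone without TACC3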
An asterisk follows results filed as active; u = inconclusive; x = not tested or not shown; + = active, no number. This is a sample that favours compounds with a hit; in the whole collection about 1.7% have one here.

SMILES	Cardio protect	N-glyco inh	aDG glyco up	Vif imaging	ARNT TACC3 PPI
COc1ccc(NC(=O)CSc2nn3c(=O)c(C)nnc3s2)cc1	2.9	-1.2	-0.1	-7.5	61.0*
Cc1ccc(S(=O)(=O)NCC[C@@H]2CC[C@@H](NC(=O)Nc3ccccc3F)[C@@H](CO)O2)cc1	x	x	x	x	-8.8
CC1(C)SC(=S)N(/N=C/c2ccccc2O)C1N(O)C(=O)Nc1ccccc1 (configuration not stated)	5.9	-0.9	0.0	0.7	48.5*
CC1CCCN(S(=O)(=O)c2ccc(C(=O)Nc3nnc(C4=COCCO4)o3)cc2)C1 (configuration not stated)	21.7	3.3	0.1	-1.5	40.5
O=[N+]([O-])c1cccc(-c2ccc(C(=S)N3CCOCC3)o2)c1	0.4	-7.4	-1.0	5.2	x
COc1cc(NC(=O)c2ccc(-c3cn[nH]c3)c3ccoc23)cc(OC)c1OC	66.5*	1.8	-0.5	-1.3	x
COc1ccc(CSc2nc3ccccc3c(=O)[nH]2)cc1F	53.2*	-0.1	-0.2	4.2	-0.9
CCCn1c(=O)c(C(=O)Nc2ccccc2)c(O)c2ccccc21	57.3*	2.0	-0.3	9.1	-9.2
Cc1cc2cc(C#N)c(SCC(=O)Nc3nonc3C)nc2cc1C	-5.2	3.9	0.0	78.9*	12.2
Cc1cc(N2CCN(S(=O)(=O)c3ccc(Cl)c(Cl)c3)CC2)c2ccccc2n1	1.5	1.5	1.5	85.8*	1.8
Cc1ccsc1/C=N/n1c(-c2ccccn2)n[nH]c1=S	4.9	1.3	-0.1	-2.8	60.6*
CC(NC(=O)Cn1nc(-c2ccccc2)c2ccccc2c1=O)c1ccccc1 (configuration not stated)	9.4	0.0	0.5	-18.7	x
O=C1NCC2=C1C(c1ccc(Br)cc1)Nc1ccccc1N2 (configuration not stated)	4.3	0.1	0.0	-7.7	+
COc1ccccc1NS(=O)(=O)c1cc(NC(=O)CCc2nc3ccccc3c(=O)[nH]2)ccc1C	94.3*	-0.8	-0.3	-7.1	-3.6
COc1ccccc1S(=O)(=O)N[C@H]1CC[C@H](CC(=O)N2CCN(C)CC2)O[C@@H]1CO	x	x	x	x	11.0
COc1ccc(NC(=O)N[C@H]2CC[C@H](CCn3cc(-c4ccccn4)nn3)O[C@H]2CO)cc1	x	x	x	x	40.7
O=c1[nH]c2cc3ccccc3cc2nc1C(F)(F)F	33.5	3.2	0.0	-6.1	-1.4
CCOC(=O)c1c(-c2ccc(C)o2)csc1NC(=O)COC(=O)c1ccc(NC(N)=O)cc1	61.2*	1.5	-0.4	14.3	26.9
Cc1ccc2c(c1)C(=O)CCN2	1.2	2.0	-0.2	50.6*	13.0
COc1ccc(CC(=O)Nc2ccc(-c3noc(-c4cc(OC)c(OC)c(OC)c4)n3)cc2)cc1	-6.4	0.8	2.0	+	-8.4
C[C@H](CO)N1C[C@H](C)[C@@H](CN(C)S(=O)(=O)c2cn(C)cn2)OCCCC[C@H](C)Oc2ccc(NC(=O)Nc3ccc(C(F)(F)F)cc3)cc2C1=O	x	x	x	x	-6.5
O=C(CC(F)(F)F)N1C[C@@H]2[C@H](c3ccccc31)[C@H](CO)N2C(=O)c1cccnc1	x	x	x	x	-4.1
Cc1noc(C)c1NC(=O)Nc1ccc2c(c1)CC(=O)N([C@H](C)CO)C[C@H](C)[C@@H](CN(C)Cc1ccc(C(=O)O)cc1)O2	x	x	x	x	-8.2
COc1cccc(Nc2nc(NCCO)nc(N3CCCC3)n2)c1	-0.2	6.2	0.0	u	+
COCCN=c1scc(-c2cccs2)n1/N=C/c1ccc(O)c(O)c1O	30.0	-0.7	-0.4	-0.6	63.6*
SMILES	Cardio protect	N-glyco inh	aDG glyco up	Vif imaging	ARNT TACC3 PPI
O=C(CCCN1C(=O)c2ccccc2C1=O)NCc1ccc(F)cc1	-3.8	0.8	0.0	-3.3	-6.8
O=C(NC1CCCC1)N1CCCCN2[C@@H](CO)[C@@H](c3ccc(/C=C/c4ccccc4)cc3)[C@@H]2C1	x	x	x	x	15.7
CC1Cc2ccccc2N1C(=O)CSc1nc2c(c(=O)n(C)c(=O)n2C)n1Cc1ccccc1 (configuration not stated)	71.5*	3.9	-0.1	0.8	-4.1
CC1CCN(c2nc(-c3cccnc3)nc3scc(-c4ccccc4)c23)CC1	-8.2	-2.1	-0.1	-38.5	1.0
CNC[C@H]1Oc2ccc(NC(=O)Nc3cccc4ccccc34)cc2C(=O)N([C@@H](C)CO)C[C@H]1C	x	x	x	x	-5.4
COc1cccc(/C=N/Nc2nn3cnnc3c3ccccc23)c1	-9.3	8.6	0.3	-17.3	x
COc1ccccc1-c1csc(C(NC(C)=O)c2ccc(F)c(F)c2)n1 (configuration not stated)	-3.9	u	0.3	-2.8	x
CCC(=O)N[C@@H]1CC[C@H](CC(=O)NCc2cc(F)cc(F)c2)O[C@H]1CO	x	x	x	x	-11.7
Cc1cccn2c(=O)c3cc(C(=O)NC4CCCC4)c(=N)n(CCc4ccccc4)c3nc12	-18.9	29.9*	0.2	10.8	4.5
CCc1cc2c(Sc3nc4ccccc4s3)ncnc2s1	-16.1	6.3	0.3	89.0*	4.4
O=C(N/N=C/c1ccccc1)c1cc(-c2ccc3c(c2)OCO3)n[nH]1	1.6	1.3	0.5	-3.0	x
Cc1ccc(S(=O)(=O)[N-]c2nc3ccccc3nc2-n2cc[n+](Cc3ccccc3)c2)cc1	-8.9	42.8*	0.1	-9.9	10.5
COC(=O)[C@H]1[C@H](CO)[C@H]2Cn3c(ccc(-c4cccc(F)c4)c3=O)[C@H]2N1CC1CCCC1	x	x	x	x	13.3
CNC(=O)C[C@@H]1CC[C@@H]2[C@@H](COc3ccc(NC(=O)Nc4ccc(F)cc4)cc3C(=O)N2C)O1	x	x	x	x	-8.1
CC(C)(C)OC(=O)NCC12C=CC(O1)C1C(=O)N(Cc3ccccc3)C(=O)C12 (configuration not stated)	80.4*	-0.1	-0.2	2.3	-0.7
COc1ccc(Nc2nc(NCCO)nc(N3CCCC3)n2)cc1	-0.3	3.9	0.4	13.0	1.0
Cc1c(C(=O)Nc2nc(-c3ccccn3)cs2)oc2ccccc12	54.0*	-5.5	1.1	x	x
S=c1[nH]nc(-c2cc(-c3ccccc3)n[nH]2)n1/N=C/C(Br)=C/c1ccccc1	-0.2	32.2*	-0.4	20.1	x
Cc1cccc(C(=O)NC(C(=O)Nc2nc(-c3ccccn3)cs2)C(C)C)c1 (configuration not stated)	65.6*	-4.6	3.4	10.4	44.8

Compound activity as filed in PubChem BioAssay.
